CHX counter: counter-screen for Shiga toxin inhibitors: cycloheximide protein synthesis inhibition; cell reporter, cycloheximide protein synthesis inhibition counterscreen; 300,000 tested, 12% active; max response, %; in the data active = max response mostly above about 13%, no sharp cut-off; inactive = mostly below about 14%; note: read at 38.3 µM for the half of the compounds with a filed dose; 0% is about no effect
Pf growth 48h: P. falciparum growth inhibition at 48 hours (one generation); P. falciparum luciferase growth in erythrocytes, 48 h; Potency, µM (top dose mostly 28.7 µM), for the others: at the highest dose activity change, negative = inhibition, most hits filed as inhibitors; 310,000 tested, 5.9% active; AID 504832; note: potency is the fitted concentration of half-maximal effect; % is set by controls: 0 for no effect and ±100 for the full control effect
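First compound was added to culture medium, then infected red cells at 0.1% parasitemia and 2% hematocrit (final). After incubation at 37 C under 5% CO2, luciferase detection reagent was dispensed and light output recorded.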
NS1 inh: inhibitors of influenza NS1 protein function; Potency, µM (top dose mostly 46.1 µM), without a hit: top-dose activity, positive = more growth; 270,000 tested, 0.4% active; AID 2326; calls by dose curve; note: potency is the fitted concentration of half-maximal effect; actives are rising curves; nearly all actives have a fitted effect of over 50% in size
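In this qHTS, NS1 from influenza A is expressed in budding yeast, where it slows growth. Cells are switched from glucose to 2% galactose medium (pH 6.0, -URA), treated with compound, and growth recovery is read at OD600.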
Shiga toxin inh: inhibitors of Shiga toxin in Vero cells | Vero cells, Shiga toxin protein synthesis inhibition reporter | inhibition, % at 38.7 µM | 290,000 tested, 9.2% active; in the data active = inhibition mostly above about 28%, no sharp cut-off; inactive = mostly below about 43%; note: 0% is about no effect
Pf growth 96h: P. falciparum growth inhibition at 96 hour, primary screen for plastid delayed-death inhibitors; P. falciparum luciferase reporter growth, 96 h; Potency, µM (series often up to 28.7 µM), for the others: at the highest dose activity change, negative = inhibition, actives largely listed as inhibitors; 320,000 tested, 6.9% active; AID 504834; note: potency is the fitted concentration of half-maximal effect; % is set by controls: 0 for no effect and ±100 for the full control effect
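Cell-based qHTS: luciferase-tagged P. falciparum in erythrocytes (2% hematocrit, 0.05% parasitemia final) incubated with compounds for 96 hours, 37 C, 5% CO2; luciferase detection reagent then added and luminescence measured.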
* hit, by the source's call; ? = inconclusive; . = no result given; [ ] = dose if it differs, or a comment. In the library only some 21% were active in any assay of this set; here they are far more common. Unless noted, calls come from the whole dose curve; as a rule, active = well fitted inhibition curve with a large enough effect; inconclusive = small, poorly fitted or top-dose-only effect, or another doubt; inactive = no such curve, though single readings can be large or run the other way.

SMILES | CHX counter | Pf growth 48h | NS1 inh | Shiga toxin inh | Pf growth 96h
O=C(CC1C(=O)NCCN1Cc1cccc(F)c1)NC1CCCCCC1 (stereo unspecified) | -3.6 | 21.3% | 27.5% | -10.5 | -7.4%
CCOc1ccccc1C(=O)N[C@H](C(=O)OCc1cc(=O)oc2cc(C)ccc12)C(C)C | 26.3* | ? | 15.9% | 17.1 | ?
NCCNCCN | 43.5* | . | . | 91.5* | .
c1nc(Nc2ccc(N3CCOCC3)cc2)c2ccsc2n1 | 50.4* | 87.6% | 3.6% | 69.3* | 133.7%
Cc1nc2ncnn2c(C)c1CCC(=O)NCCCN1CCN(c2cccc(Cl)c2)CC1 | -1.6 | ? | 5.2% | -13.3 | ?
C=C(C)CSc1nncn1/N=C/c1ccc(OC)cc1 | 55.2* | 9.6% | -57.1% | 140.5* | -0.4%
C=CCNC(=O)COC(=O)c1ccc(C)c(NC(=O)c2ccco2)c1 | 0.8 | 28.6% | . | 1.3 | 26.6%
COCCNC(=O)c1c[nH]c2ccc(S(=O)(=O)N3CCc4ccccc43)cc2c1=O | 18.7 | ? | . | -22.2 | -27.6%
COc1ccccc1Cn1c(SCC(=O)C(C)(C)C)nc2cc(C(=O)N3CCC4(CC3)OCCO4)ccc2c1=O | 6.1 | 5.86µM* | . | -1.4 | ?
CNc1nc(C)c(C(=O)c2ccc(Cl)cc2)s1 | 8.0 | 20.4% | -11.4% | 34.9 | .
CCN(CC)c1ccc(C=N/C(C#N)=C(\N)C#N)cc1 | 27.7* | 53.3% | -11.6% | 54.1* | .
COc1ccc2[nH]c3c(Cl)ncnc3c2c1 | 0.7 | 6.0% | -12.0% | -14.4 | ?
O=C(c1ccco1)N1CCN(C(=O)c2cc(-c3ccncc3)nc3ccc(Br)cc23)CC1 | . | . | -64.1% | . | .
CCOC(=O)c1c(C)nsc1NC(=O)C1CCCCC1 | -4.7 | 15.0% | -17.7% | -7.2 | ?
C/C(=N/Oc1nc(C)cc(C)n1)c1ccccc1 | 19.2* | . | -1.8% | 49.7 | 24.6%
CO[C@@H]1/C=C\O[C@]2(C)Oc3c(C)c(O)c4c(O)c(cc(O)c4c3C2=O)NC(=O)/C(C)=C\C=C/[C@H](C)[C@@H](O)[C@H](C)[C@H](O)C(C)[C@H](OC(C)=O)[C@@H]1C (stereo partly specified) | . | . | -10.5% | . | .
Cc1cccc(N2CCN(c3cc(C)nc4nnnn34)CC2C)c1 (stereo unspecified) | 6.1 | ? | 7.7% | -4.4 | ?
Cc1ccc(NC(=O)C2CCCC2)cc1S(=O)(=O)N1CCOCC1 | . | -24.4% | . | . | -31.2%
COc1cccc(NC(=O)CN(C)S(=O)(=O)c2ccc3c(c2)n(C)c(=O)c(=O)n3C)c1 | -9.1 | 6.0% | -2.0% | -8.4 | 36.8%
CCOc1ccc(CNc2nc3ccccc3n2C)cc1 | 38.8* | 0.7% | -9.2% | . | ?
CS(=O)(=O)Nc1ccc(-c2cn3cccnc3n2)cc1 | 21.4* | 29.3% | 6.3% | 43.5* | 0.7%
CCc1nonc1NC(=O)COc1ccc(Cl)c(C)c1 | 5.0 | ? | -25.9% | 2.5 | 4.15µM*
CCN(CCn1cccn1)C(=O)CCc1nnc(C2CCCCC2)o1 | 12.4* | -19.5% | 1.0% | 37.5* | -9.2%
Cc1cccc2sc(NNC(=O)c3ccc(S(=O)(=O)N4CC(C)CC(C)C4)cc3)nc12 (stereo unspecified) | -2.6 | ? | 9.0% | -2.5 | 2.94µM*
COC(=O)c1ccc2c(c1)NC(=O)c1ccccc1S2 | -6.5 | -21.8% | 11.0% | -19.8 | -7.6%
SMILES | CHX counter | Pf growth 48h | NS1 inh | Shiga toxin inh | Pf growth 96h
CCOc1ccccc1NC(=O)c1cccc(NC(=O)C2CCCC2)c1 | 1.8 | -28.0% | -11.5% | -1.0 | ?
COc1cc(CC(=O)NNC(=O)c2cc(C)oc2C)cc(OC)c1OC | -5.8 | 2.1% | -6.3% | -3.6 | -13.2%
CCOC(=O)COn1c(-c2cccc(Cl)c2)nc2ccc([N+](=O)[O-])cc21 | 76.1* | 24.1% | -60.9% | 63.5* | 158.5%
COCCn1nnnc1C(c1ccccc1OC)N1CCc2ccccc2C1 (stereo unspecified) | . | . | -16.2% | . | .
NC(=O)CC(O)c1cccc(Cl)c1 (stereo unspecified) | -1.4 | 0.7% | ? | 22.7 | 72.3%
CC/C(=N\NC(=O)c1nnn(-c2nonc2N)c1-c1ccc2c(c1)OCO2)c1ccccc1 | -6.0 | ? | 13.5% | -2.9 | ?

Screening data (PubChem BioAssay)
